Laboratory results from PubChem BioAssay (Tox21).
Records with an inconclusive call do not appear. Calls of active or inactive are those of the source. Unless noted, calls follow the shape of the dose curve; as a rule, active = well fitted curve in the direction sought with a large enough effect in the repeat runs; inconclusive = weak or mixed curves; inactive = no such curve, though single readings can be large; an effect the other way counts as inactive or inconclusive.

Tests used:
[1] = qHTS assay to identify small molecule agonists of the hypoxia (HIF-1) signaling pathway - cell viability counter screen (AID 1224844; calls by dose curve; also: nearly all actives have a fitted effect of over 50% in size; also: potency is read from the fitted curve at half-maximal effect)
Method in brief: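 Multiplexed with the HRE beta-lactamase assay, this viability read used CellTiter-Glo luminescence (30 min, RT) on HRE-bla ME-180 cells treated 17 hrs with compounds in 0.5% dialyzed FBS medium.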

[2] = qHTS assay to identify small molecule agonists of H2AX (AID 1224845; active = well fitted activation curve with a large enough effect in the signal ratio in the repeat runs, not every such curve was filed as active; the % refers to the signal ratio; also: % is scaled to controls: 0 for no effect and ±100 for the full control effect)
Method in brief: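 Phospho-H2AX Ser139 measured by HTRF (ex 320 nm; em 665 and 620 nm) after 24 hr antibody incubation. Compounds, 15 concentrations, 0.76% DMSO, were applied to CHO-K1 cells for 3hr at 37C before lysis.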

[3] = qHTS assay to identify small molecule agonists of the hypoxia (HIF-1) signaling pathway (AID 1224846; active = well fitted activation curve with a large enough effect in the signal ratio in the repeat runs, not every such curve was filed as active; the % refers to the signal ratio; also: % is scaled to controls: 0 for no effect and ±100 for the full control effect)
Method in brief: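 Hypoxia-pathway activation was scored as increased beta-lactamase from an HRE-controlled reporter in ME-180 cells; plated at 2,000 cells per well with 0.5% dialyzed FBS, they were exposed 17 hrs to compounds and then given CCF4-AM.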

[4] = qHTS assay to identify small molecule antagonists of the estrogen related receptor (ERR) signaling pathway from Tox21 library (AID 1224848); also: potency is read from the fitted curve at half-maximal effect; nearly all actives have a fitted effect of over 50% in size
Method in brief: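 Antagonist-mode screen of the Tox21 10K library in an NTP-provided ERR reporter cell line; 18 h compound exposure at 37 C, luminescence measured with ONE-Glo.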

[5] = qHTS assay to identify small molecule agonists of the estrogen related receptor (ERR) signaling pathway from Tox21 library (AID 1224849; calls by dose curve; also: % is scaled to controls: 0 for no effect and ±100 for the full control effect; nearly all actives have a fitted effect of over 15% in size); conditions: ERR reporter cell line, ONE-Glo luciferase, 18 h; at 92.4 µM (top of the series) unless noted
Method in brief: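 Six hours post-seeding at 37 C/5% CO2, ERR cells receive DMSO-solubilised compounds; after 18 h at 37 C, ONE-Glo reagent is applied and luminescence recorded.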

[6] = qHTS RealTime-Glo MT Cell Viability Assay in HEK293 cells - 32 hour (AID 1224868); also: top concentration of the series differs between compounds; % is scaled to controls: 0 for no effect and ±100 for the full control effect; nearly all actives have a fitted effect of over 50% in size
Method in brief: (§1)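 HEK293 cells seeded with NanoLuc/prosubstrate reagent, rested 5 h at 37 C, then dosed and kept at 37 C up to 40 h. Nonlytic real-time luminescence from viable cells read at 0, 8, 16, 24, 32 and 40 h.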

[7] = A CellTox Green Cytotoxicity Assay to monitor cytotoxicity in HEK293 cells - 0 hour (AID 1224869); also: % is scaled to controls: 0 for no effect and ±100 for the full control effect; nearly all actives have a fitted effect of over 50% in size
Method in brief: (§2)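 Seeding of HEK293 cells together with cytotoxicity dye preceded a 5 h incubation at 37 C/5% CO2. Test compounds in DMSO were then added and fluorescence monitored across 40 h.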

[8] = A CellTox Green Cytotoxicity Assay to monitor cytotoxicity in HEK293 cells - 40 hour (AID 1224871); also: nearly all actives have a fitted effect of over 45% in size; also: potency is read from the fitted curve at half-maximal effect
Method in brief: as §2

[9] = qHTS RealTime-Glo MT Cell Viability Assay in HEK293 cells - 16 hour (AID 1224872)
Method in brief: as §1

[10] = qHTS RealTime-Glo MT Cell Viability Assay in HEK293 cells - 40 hour (AID 1224874); conditions: RealTime-Glo luminescence; max response: stronger effect = lower value
Method in brief: (§3)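 Tox21 screen in HEK293 using RealTime-Glo MT chemistry, with cells and reagent co-dispensed. Luminescence proportional to viable cell number was captured at intervals during 40 h compound exposure at 37 C.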

[11] = A CellTox Green Cytotoxicity Assay to monitor cytotoxicity in HEK293 cells - 24 hour (AID 1224875); also: % is scaled to controls: 0 for no effect and ±100 for the full control effect; nearly all actives have a fitted effect of over 45% in size
Method in brief: as §2

[12] = A CellTox Green Cytotoxicity Assay to monitor cytotoxicity in HepG2 cells - 16 hour (AID 1224876); also: % is scaled to controls: 0 for no effect and ±100 for the full control effect; nearly all actives have a fitted effect of over 45% in size
Method in brief: (§4)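 Nonlytic assay: viable cells exclude the dye, so fluorescence scales with cell death. HepG2 at 600 cells/well, compounds added after 5 h, signal read across 40 h.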

[13] = A CellTox Green Cytotoxicity Assay to monitor cytotoxicity in HepG2 cells - 40 hour (AID 1224879); also: % is scaled to controls: 0 for no effect and ±100 for the full control effect; nearly all actives have a fitted effect of over 40% in size
Method in brief: as §4

[14] = qHTS RealTime-Glo MT Cell Viability Assay in HEK293 cells - 0 hour (AID 1224880); also: nearly all actives have a fitted effect of over 45% in size; also: potency is read from the fitted curve at half-maximal effect
Method in brief: as §3

[15] = qHTS RealTime-Glo MT Cell Viability Assay in HepG2 cells - 24 hour (AID 1224867)
Method in brief: (§5)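 HepG2 cells (600/well) were dispensed with RealTime-Glo reagents, incubated 5 h at 37 °C, then treated with compounds in DMSO for up to 40 h. Nonlytic NanoLuc luminescence reflecting viable cells was read at each stated time point.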

[16] = qHTS RealTime-Glo MT Cell Viability Assay in HepG2 cells - 8 hour (AID 1224873); also: % is scaled to controls: 0 for no effect and ±100 for the full control effect; nearly all actives have a fitted effect of over 55% in size
Method in brief: (§6)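 Real-time viability: cells seeded at 600 per well together with NanoLuc and cell-permeant prosubstrate, compounds added after 5 h incubation. Luminescence tracked at 0, 8, 16, 24, 32 and 40 h of exposure.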

[17] = qHTS RealTime-Glo MT Cell Viability Assay in HepG2 cells - 32 hour (AID 1224877); also: % is scaled to controls: 0 for no effect and ±100 for the full control effect; nearly all actives have a fitted effect of over 55% in size
Method in brief: as §5

[18] = A CellTox Green Cytotoxicity Assay to monitor cytotoxicity in HepG2 cells - 24 hour (AID 1224878)
Method in brief: as §4

[19] = qHTS assay to identify small molecule agonists of H2AX - cell viability counter screen (AID 1224847; calls by dose curve;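 also: wild-type CHO-K1 cells; top concentration of the series differs between compounds; % is scaled to controls: 0 for no effect and ±100 for the full control effect; nearly all actives have a fitted effect of over 30% in size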)
Method in brief: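 Counter-screen for viability: CellTiter-Glo ATP luminescence read after 3 h compound treatment (15-point titration, 0.76% DMSO final) of CHO-K1 cells at 37C, with 30 min room-temperature reagent incubation.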

[20] = qHTS RealTime-Glo MT Cell Viability Assay in HepG2 cells - 40 hour (AID 1224870)
Method in brief: as §6

O=C(O)c1cccc(N(Cc2cccnc2)c2ccc(OC(F)F)c(OC(F)F)c2)c1
active: Potency [4] 61.1 µM | Potency [14] 19.5 µM
inactive: Potency [1] | Potency [2] | outcome [3] | activity change, positive = activation [5] -33.2% | Potency [6] | Potency [7] | Potency [8] | Potency [9] | max response [10] -2.06% | Potency [11] | Potency [12] | Potency [13]

O=C=NC1CCC(CC2CCC(N=C=O)CC2)CC1 (configuration not stated)
inactive: Potency [1] | Potency [2] | outcome [3] | Potency [15] | Potency [7] | Potency [9] | Potency [16] | Potency [12] | Potency [17] | Potency [18] | Potency [14]
active: Potency [8] 49 µM

COc1ccc([C@@H]2Sc3ccccc3N(CCN(C)C)C(=O)[C@@H]2OC(C)=O)cc1
inactive: Potency [2] | Potency [19] | activity change, positive = activation [5] -33.7% [at 42.5 µM] | Potency [15] | Potency [7] | Potency [20] | Potency [9] | Potency [16] | Potency [11] | Potency [12] | Potency [17] | Potency [18] | Potency [13] | Potency [14]
active: Potency [1] 21.3 µM

Nc1ccc(C(=O)N2CC3CC(CN(Cc4ccccc4)C3)C2)cc1
inactive: Potency [1] | Potency [2] | Potency [19] | activity change, positive = activation [5] -11% [at 42.5 µM] | Potency [15] | Potency [7] | Potency [20] | Potency [8] | Potency [9] | Potency [16] | max response [10] -8.65% | Potency [11] | Potency [12] | Potency [17] | Potency [18] | Potency [13] | Potency [14]

O=S1(=O)c2cccc3cccc(c23)N1CCCN1CCN(c2ccc(F)cc2)CC1
inactive: Potency [1] | Potency [2] | Potency [19] | activity change, positive = activation [5] -30.2% [at 42.5 µM] | Potency [15] | Potency [6] | Potency [7] | Potency [20] | Potency [8] | Potency [9] | Potency [16] | max response [10] -11.7% | Potency [11] | Potency [17] | Potency [14]

Cc1cccc(C(C)(C)C)c1O
inactive: Potency [1] | Potency [2] | outcome [3] | Potency [15] | Potency [6] | Potency [7] | Potency [20] | Potency [9] | Potency [16] | max response [10] -2.49% | Potency [12] | Potency [17] | Potency [18] | Potency [14]

NCCCN(CCO)CCO
inactive: Potency [1] | Potency [2] | outcome [3] | Potency [15] | Potency [6] | Potency [7] | Potency [20] | Potency [8] | Potency [9] | Potency [16] | max response [10] -7.84% | Potency [11] | Potency [12] | Potency [17] | Potency [13]
